According to PubChem BioAssay AID602195 (The Scripps Research Institute Molecular Screening Center, 2012):
The whole screen tested about 1,600 compounds, of which about 430 (27%) were called active. The list is a sample of the results. Values without a mark were called inactive. Rule as the data show it: active = inhibition above about 29%; inactive = the rest.

These molecules were tested against Melanocortin receptor 4 (Homo sapiens) (UniProt P32245) (assay: MC4R cAMP antagonists, retest, confirmation, cell-based, TR-FRET (AID 602195;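 also: 0% = agonist stimulated wells alone and 100% = agonist stimulated wells plus saturating reference antagonist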)). Settings: MC4R-expressing cells, MTII-stimulated cAMP, at 6.5 µM, active compounds read high.
Sequence of Melanocortin receptor 4 (Homo sapiens) (P32245 whole entry, looked up): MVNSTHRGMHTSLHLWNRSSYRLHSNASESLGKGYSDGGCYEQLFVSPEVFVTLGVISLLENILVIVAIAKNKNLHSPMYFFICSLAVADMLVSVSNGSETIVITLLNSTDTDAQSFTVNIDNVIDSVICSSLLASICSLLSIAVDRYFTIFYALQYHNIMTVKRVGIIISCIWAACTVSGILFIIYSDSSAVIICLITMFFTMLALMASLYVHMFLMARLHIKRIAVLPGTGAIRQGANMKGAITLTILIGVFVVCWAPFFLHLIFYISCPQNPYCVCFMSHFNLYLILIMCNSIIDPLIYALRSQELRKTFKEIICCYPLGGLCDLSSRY
`CC(=O)N1CCN(S(=O)(=O)c2c(F)cc(F)c(Cl)c2F)CC1` was tested, and the inhibition was 45.1% (active).
For `CC1(C)Cc2ccccc2-c2[nH]c(=S)[nH]c(=O)c21`, the inhibition was 36.1% (active).
In the case of `O=C(COC(=O)c1c2c(nc3ccccc13)CCCC2)c1ccc(Br)s1`, the inhibition is reported as 13.6%.
With `O=C(Cn1nnc2ccccc2c1=O)Nc1cc(C(F)(F)F)ccc1N1CCOCC1` the inhibition was -7.03%.
With `O=C(Nc1nccs1)c1cc(S(=O)(=O)N2CCOCC2)c(Cl)cc1Cl` the inhibition was 38.2% (active).
`CCCC(C(=O)n1nc(C)cc1C)C(NS(=O)(=O)c1ccc(C)cc1)c1ccccc1` (configuration not stated) was tested, and the inhibition was 13.1%.
Molecule `Cc1ccc(S(=O)(=O)N(C)CC(=O)OCC(=O)N2CC(=O)Nc3ccccc32)cc1` has an inhibition of 16.8%.
Molecule `O=C(c1ccc2c(c1)N(Cc1ccc(F)cc1)C(=O)c1ccccc1S2(=O)=O)N1CCN(c2ccccn2)CC1` has an inhibition of -2.23%.
`CC(C)Oc1c(Br)cc(Br)cc1/C=N/NC(N)=S` showed an inhibition of 25.2%.
With `CCN(CC(=O)NCCCN1CCOCC1)S(=O)(=O)c1cc(Cl)ccc1Cl` the inhibition was -1%.
`COc1ccc2oc(N)c(C=O)c(=O)c2c1` was tested, and the inhibition was -15.9%.
Molecule `COc1ccccc1N(CC(=O)N/N=C(\C)c1ccccc1O)S(=O)(=O)c1ccc(C)cc1` has an inhibition of 11.1%.
Molecule `O=C(O)CCn1cc(/C=C/C(=O)c2ccc(Cl)cc2)c(-c2cccc(Br)c2)n1` has an inhibition of 13.2%.
In the case of `COc1ccc(Oc2c(Cl)cnn(-c3ccccc3)c2=O)cc1`, the inhibition is reported as 72.2% (active).
In the case of `COc1ccc(C(C)C)cc1S(=O)(=O)Nc1ncn[nH]1`, the inhibition is reported as 5.25%.
Molecule `O=C(Nc1nnc(Cc2ccc(Cl)cc2)s1)c1cccnc1` has an inhibition of -6.82%.
Molecule `Cc1ccc(NC(=O)C(C)OC(=O)Cc2c[nH]c3ccccc23)cc1S(=O)(=O)N1CCOCC1` (configuration not stated) has an inhibition of 5.56%.
Work on `CN(C)C(CNC(=O)CCCOc1ccccc1)c1ccco1` (configuration not stated) yielded an inhibition of -4.52%.
Work on `O=C(NCC1CCN(Cc2ccccc2Cl)CC1)Nc1cccc(Cl)c1` yielded an inhibition of -1.08%.
`CC(C)(C)OC(=O)N1CCC(NC(=O)c2[nH]cnc2C(=O)N[C@@H](Cc2ccccc2)C(=O)OCc2ccccc2)CC1` was tested, and the inhibition was 55.3% (active).
In the case of `COc1ccc(C(C[N+](=O)[O-])n2nc(C)cc2C)cc1` (configuration not stated), the inhibition is reported as -13.7%.
`CC(C)Oc1ccc(/C=C(\NC(=O)/C=C/c2ccco2)C(=O)NCCc2nc3ccccc3[nH]2)cc1` was tested, and the inhibition was -6.84%.
With `COCCCNC(=O)/C(C#N)=C/c1c(N2CCCCCC2)nc2ccccn2c1=O` the inhibition was 11.9%.
`COc1ccc(-c2n[nH]c(C)c2-c2ccccc2OC)c(O)c1` gave an inhibition of 0.3%.
With `CC1(C)C(c2cccs2)=[N+]([O-])C2(CCCCC2=O)N1O` (configuration not stated) the inhibition was -17.8%.
Molecule `COc1ccc2sc(-c3ccc(S(C)(=O)=O)cc3)c(-c3ccc(C(N)=O)cc3)c2c1` has an inhibition of 27.4%.
`O=C(NC1=CC(=O)c2ccccc2C1=O)c1ccccc1` was tested, and the inhibition was 15.8%.
For `COc1ccc(-n2nc(C(=O)Nc3cc(OC)c(OC)c(OC)c3)c3ccccc3c2=O)c(OC)c1`, the inhibition was 3.92%.
`O=S(=O)(NCc1ccco1)c1cnc(Cl)c(Cl)c1` was tested, and the inhibition was 54.2% (active).
Work on `Cc1ccc(-c2nnc(CN3CCN(C)CC3)o2)cc1` yielded an inhibition of 7.87%.
Work on `CC(NS(=O)(=O)c1ccc(Br)cc1)C(=O)NCC1CCCO1` (configuration not stated) yielded an inhibition of 0.92%.
In the case of `O=C1/C(=C\c2ccc([N+](=O)[O-])cc2)CS(=O)(=O)C/C1=C/c1ccc([N+](=O)[O-])cc1`, the inhibition is reported as 31.9% (active).
Work on `COc1cccc(OC)c1C(=O)Nc1c(C(=O)N2CCN(c3ccccn3)CC2)oc2ccccc12` yielded an inhibition of -8.35%.
Molecule `Cc1ccccc1-c1n[nH]c(=S)n1/N=C/c1ccc(-c2ccccc2Br)o1` has an inhibition of 0.08%.
For `COc1ccc(CCNC(=O)COC(=O)c2cnc(Cl)c(Cl)c2)cc1`, the inhibition was 36.7% (active).
For `CCOC(=O)c1c(NC(=O)CCl)sc(C(=O)N(CC)CC)c1C`, the inhibition was 44.7% (active).
`Cc1cccc(OCC(O)Cn2c(N3CCCCC3)nc3c2c(=O)[nH]c(=O)n3C)c1` (configuration not stated) showed an inhibition of -4.42%.
For `CCOC(=O)CSc1nc(N2CCOCC2)c2c(c1C#N)CC(C(C)C)OC2` (configuration not stated), the inhibition was 8.67%.
For `O=C(COC(=O)[C@H](Cc1ccccc1)NC(=O)c1cccs1)Nc1cc(F)ccc1F`, the inhibition was 14.7%.
With `CSc1nnc(NC(=O)c2nc(S(=O)(=O)Cc3ccc(C)cc3)ncc2Cl)s1` the inhibition was 48.5% (active).
`Cc1c(Cl)cccc1NC(=O)[C@@]1(CC(=O)O)CC(/C=C/c2ccccc2)=NO1` was tested, and the inhibition was -4.9%.
In the case of `CCOC(=O)c1c(-c2ccccc2)oc2cc(Br)c(O)c(C=O)c12`, the inhibition is reported as 68.6% (active).
Work on `Cc1ccc(C)c(S(=O)(=O)N2CCN(CC(=O)Nc3ccc([N+](=O)[O-])cc3)CC2)c1` yielded an inhibition of -6.36%.
With `CC(=O)Nc1ccc(Sc2ccccc2C(=O)N2CCCC2)cn1` the inhibition was -13.6%.
`COc1ccc(/C=N/OCC(=O)N(Cc2ccccc2)c2ccccc2C(=O)O)cc1` showed an inhibition of 1.15%.
With `N#C/C=C1\Sc2ccccc2C(=O)N1CC(=O)N1CCN(S(=O)(=O)c2ccccc2)CC1` the inhibition was 3.29%.
Molecule `COc1ccc(Cl)cc1-c1cc(C(=O)Nc2cc(OC)c(OC)c(OC)c2)[nH]n1` has an inhibition of -21.1%.
Work on `O=C(NCCc1c[nH]c2ccccc12)c1cccc(Br)c1` yielded an inhibition of 3.64%.
For `O=C(CSc1nc2ccc(Nc3nc(N4CCOCC4)nc(N4CCOCC4)n3)cc2s1)NCc1ccco1`, the inhibition was -2.81%.
`O=C(Nc1ccccc1Cl)/C(Cl)=C(\Cl)S(=O)c1ccccc1` (configuration not stated) showed an inhibition of -8.38%.
For `Cc1ccc(S(=O)(=O)N(C)CC(=O)OCC(=O)Nc2ccccc2)cc1`, the inhibition was 38.5% (active).
With `O=C(COC(=O)Cn1cnc2ccccc2c1=O)NCC12CC3CC(CC(C3)C1)C2` the inhibition was 30.5% (active).
`Cc1ccc(NS(=O)(=O)c2ccc(C)c(NC(=O)COc3ccc4ccccc4c3)c2)c(C)c1` showed an inhibition of 0.85%.
`Cc1ccc(NC(=O)c2c(NC(=O)CCC(=O)O)sc3c2CCCCC3)cc1` was tested, and the inhibition was 1.41%.
For `O=C(OCC(=O)N1CCCCCC1)c1cnc(Cl)c(Cl)c1`, the inhibition was 35.9% (active).
`Cc1ccc(NC(=O)COC(=O)CNC(=O)c2ccc(Cl)cc2Cl)cc1S(=O)(=O)N1CCOCC1` showed an inhibition of 13.7%.
`COC(=O)c1sc(-c2ccc(C(C)(C)C)cc2)cc1NC(=O)/C=C/C(=O)O` gave an inhibition of -6.9%.
`CCCCOC(=O)CNc1nnc(SCC(=O)OCC)[nH]c1=O` was tested, and the inhibition was 44.4% (active).
In the case of `Cc1c(CCC(=O)O)c(=O)oc2cc(OCc3ccc(Br)cc3)ccc12`, the inhibition is reported as -0.06%.
`CCOC(=O)C(C)n1cnc2sc(C)c(C)c2c1=O` (configuration not stated) gave an inhibition of 5.44%.
`CN(CC(=O)NCCc1ccccn1)S(=O)(=O)c1ccc(Cl)cc1` gave an inhibition of -19.7%.
For `COc1ccc(-c2nc3n(c(=O)c2C#N)CCS3)c(OC)c1`, the inhibition was -26.2%.
`Cc1nc2ccccc2c(=O)n1NC(=O)c1ccc(Cl)c([N+](=O)[O-])c1` was tested, and the inhibition was 44.2% (active).
In the case of `C#Cc1cc(N2CCN(C(=O)c3ccoc3)CC2)n2nc(-c3cccc(Cl)c3)cc2n1`, the inhibition is reported as 36.4% (active).
With `COC(=O)[C@H](Cc1ccccc1)NC(=O)[C@@H]1C[C@H]1[C@@H](NC(=O)OCc1ccccc1)c1ccccc1` the inhibition was 62.1% (active).
`Cc1ccc(CSc2nnc(-c3cnccn3)n2C)cc1` showed an inhibition of 10.6%.
With `Cc1nnc(N/N=C/C2CC=CCC2)[nH]c1=O` (configuration not stated) the inhibition was 2.83%.
Work on `Cc1ccc(C(C(=O)NCC2CCCO2)N(C(=O)c2snc(C(N)=O)c2N)c2ccc(C(C)C)cc2)o1` (configuration not stated) yielded an inhibition of 10.5%.
`CCOC(=O)c1cc(C)nc(S(C)(=O)=O)c1C#N` was tested, and the inhibition was 29.6% (active).
Work on `Cc1ccc(Sc2ccc(NC(=O)c3ccc(F)cc3)cc2C#N)cc1` yielded an inhibition of 24.9%.
`O=C(Nc1ccc(F)c([N+](=O)[O-])c1)C1CC(=O)N(Cc2ccccc2)C1` (configuration not stated) was tested, and the inhibition was 42.5% (active).
For `CCOc1ccc(Nc2nc(Cl)nc(N3CCN(c4ccc(OC)cc4)CC3)n2)cc1`, the inhibition was 33.7% (active).
`COc1ccc(CCNC(=O)c2cnc(Cl)c(Cl)c2)cc1` was tested, and the inhibition was 35.6% (active).
In the case of `Cc1ccc(S(=O)(=O)CCC(=O)OCC(=O)N(C)Cc2ccccc2)cc1`, the inhibition is reported as 7.91%.
For `Cc1ccc(OCC(=O)Nc2ccc(NC(=O)c3cccs3)cc2)c(C)c1`, the inhibition was -16.5%.
With `C=Cn1c(C(=O)O)ccc1-c1ccc(OC)cc1` the inhibition was -8.3%.
`N#Cc1c(-c2cccs2)nc(SCC(=O)c2ccc(Br)cc2)[nH]c1=O` gave an inhibition of 19.2%.
